# Compound activity from PubChem.
# EPAC2 agonist = qHTS for Agonist of cAMP-regulated guanine nucleotide exchange factor 4 (EPAC2): primary screen. actives 0.079% (n = 360,000). AID 720711, 2013. EPAC2 activation, biochemical qHTS; response scale: 100% = 6.5 mM cAMP response. Rap guanine nucleotide exchange factor 4 (Homo sapiens), Q8WZA2. Potency, µM (series often up to 154 µM), inactives show at the top dose activation, actives largely listed as activators; note: nearly all actives have a fitted effect of over 50% in size
# Target sequence (Q8WZA2 whole entry, looked up): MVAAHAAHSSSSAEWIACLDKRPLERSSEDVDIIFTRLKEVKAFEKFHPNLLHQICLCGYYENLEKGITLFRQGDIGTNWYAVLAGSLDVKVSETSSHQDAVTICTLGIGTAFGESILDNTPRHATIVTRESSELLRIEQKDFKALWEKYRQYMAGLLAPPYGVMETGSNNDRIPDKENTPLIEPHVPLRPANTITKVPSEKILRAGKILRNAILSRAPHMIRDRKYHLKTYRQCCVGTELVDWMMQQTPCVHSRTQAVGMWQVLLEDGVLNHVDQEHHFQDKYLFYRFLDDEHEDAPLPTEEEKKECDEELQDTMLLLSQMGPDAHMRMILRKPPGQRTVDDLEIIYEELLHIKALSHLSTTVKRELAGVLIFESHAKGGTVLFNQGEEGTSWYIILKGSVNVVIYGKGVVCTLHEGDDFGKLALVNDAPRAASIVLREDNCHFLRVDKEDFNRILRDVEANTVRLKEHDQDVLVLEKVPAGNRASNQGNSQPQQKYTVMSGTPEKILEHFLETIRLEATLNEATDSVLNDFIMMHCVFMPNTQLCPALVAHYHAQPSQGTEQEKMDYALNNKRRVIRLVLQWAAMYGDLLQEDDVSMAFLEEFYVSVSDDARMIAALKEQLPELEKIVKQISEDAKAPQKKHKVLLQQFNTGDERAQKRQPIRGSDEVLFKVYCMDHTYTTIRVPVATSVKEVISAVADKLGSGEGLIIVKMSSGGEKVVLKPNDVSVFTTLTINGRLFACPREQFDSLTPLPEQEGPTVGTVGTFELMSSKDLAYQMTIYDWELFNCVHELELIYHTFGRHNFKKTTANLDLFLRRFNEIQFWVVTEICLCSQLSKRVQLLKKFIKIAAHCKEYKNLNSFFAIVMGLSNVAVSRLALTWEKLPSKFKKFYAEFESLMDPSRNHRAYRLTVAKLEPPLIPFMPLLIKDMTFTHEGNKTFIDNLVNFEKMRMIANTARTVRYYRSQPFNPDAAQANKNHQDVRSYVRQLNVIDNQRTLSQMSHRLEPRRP
#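 In this primary screen, activation is scored as increased exchange of BODIPY-GDP from Rap1B by 100 nM EPAC2, with 50 uM GDP as competitor. Signal is normalized to the 6.5 mM cAMP agonist control.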
# EPAC1 agonist = qHTS for Agonist of cAMP-regulated guanine nucleotide exchange factor 3 (EPAC1): primary screen. EPAC1 agonist qHTS, biochemical assay; response scale: 100% = response to 6.5 mM cAMP. Potency, µM (doses to about 154 µM), inactives show top-dose activation, most hits filed as activators. actives 0.073% (n = 360,000). AID 720707, 2013; note: nearly all actives have a fitted effect of over 60% in size
#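 Multi-concentration qHTS readout: loss of Rap1B-bound BODIPY-GDP fluorescence driven by 100 nM EPAC1 with excess GDP (50 uM), monitored kinetically at room temperature; agonist response expressed relative to 6.5 mM cAMP.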
# USP1 inh = Inhibitors of USP1/UAF1: Primary Screen; Ubiquitin carboxyl-terminal hydrolase 1 (Homo sapiens), O94782; recombinant USP1/UAF1, Ub-Rhodamine cleavage fluorescence; Potency, µM (titrated, usually from 57.1 µM), inactives show top-dose activity change, negative = inhibition, hits mostly inhibitors; actives 0.23% (n = 390,000); AID 743255, 2014; note: % is set by controls: 0 for no effect and ±100 for the full control effect; nearly all actives have a fitted effect of over 60% in size
#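 USP1/UAF1 complex (1 nM) preincubated 15 min at room temperature with compound, then Ub-Rho substrate (150 nM final) added. Kinetic fluorescence at 480/540 nm over 6 reads at 60 s intervals; 50 mM HEPES pH 7.8, 0.5 mM EDTA, 0.1 mg/ml BSA, 1 mM TCEP, 0.01% Tween-20.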
# EPAC2 antag = qHTS for Antagonist of cAMP-regulated guanine nucleotide exchange factor 2 (EPAC2): primary screen. AID 720708, 2013. Potency, µM (series often up to 114 µM), inactives show at the top dose activity, negative = inhibition, actives largely listed as inhibitors. Rap guanine nucleotide exchange factor 4 (Homo sapiens), Q8WZA2. actives 0.18% (n = 360,000). EPAC2 GEF exchange of Rap1B-BODIPY-GDP, fluorescence; note: % is set by controls: 0 for no effect and ±100 for the full control effect; nearly all actives have a fitted effect of over 45% in size
# EPAC1 antagonist = qHTS for Antagonist of cAMP-regulated guanine nucleotide exchange factor 3 (EPAC1): primary screen; actives 0.14% (n = 360,000); Potency, µM (highest dose often 115 µM), for inactives: at the top dose activity change, negative = inhibition, actives largely listed as inhibitors; Rap guanine nucleotide exchange factor 3 (Homo sapiens), O95398; EPAC1 GEF assay, Rap1b-BODIPY-GDP exchange fluorescence; AID 720709, 2013;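 note: plate controls were vehicle for no effect and positive control for full effect; nearly all actives have a fitted effect of over 50% in size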
# BRCA1 expr act = qHTS Assay to Identify Small Molecule Activators of BRCA1 Expression | MCF7-BRCA1-FFLuc reporter, luminescence, 48 h; response scale: scaled: vehicle 0%, 10 µM genistein 100% | Potency, µM (series often up to 46.1 µM), without a hit: at the top dose activation, hits mostly activators | actives 1.1% (n = 380,000); note: nearly all actives have a fitted effect of over 80% in size
#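 48 h compound treatment of MCF7-BRCA1-FFLuc cells (phenol-red free MEM, 37 °C), then 15 min with luciferase substrate and luminescence imaging.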
# Active calls of the source: *; i = inactive; ? = inconclusive; . = no result given; ! = not confirmed by another sample. A selection: hits, their analogues and other compounds. The true share with any hit is near 1.4%. Calls come from the whole dose curve; as a rule, active = well fitted curve in the direction sought with a large enough effect; inconclusive = small, poorly fitted or top-dose-only effect, or another doubt; inactive = no such curve, though single readings can be large; an effect the other way counts as inactive or inconclusive. Potency is the fitted concentration of half-maximal effect.
SMILES,EPAC2 agonist,EPAC1 agonist,USP1 inh,EPAC2 antag,EPAC1 antagonist,BRCA1 expr act
CCC(Oc1ccccc1)C(=O)Nc1ccccc1N1CCCCC1 (stereo not given),7%,-3%,-26%,13µM*,3%,0%
O=C(c1cc(COc2ccc(-n3cncn3)cc2)on1)N1CCCC1,1%,-9%,-10%,5%,-3%,20%
Cc1ccc(CSc2ncnc3c2cnn3-c2ccc(C)cc2)cc1,9%,12%,-11%,-16%,-2%,4.5µM*
Oc1ccc(/C=N/Nc2ncc(Cl)cc2Cl)cc1,14%,-4%,-4%,4%,-22%,13µM*
COc1cc2nc(N3CCCN(C)CC3)nc(Nc3ccncc3)c2cc1OC,.,.,.,.,.,-48%
Cc1ccccc1C(=O)N/N=C/c1cccc2ccccc12,1%,-5%,-20%,12%,14%,13µM*
CSc1ccccc1OCc1cc(C(=O)N(C)Cc2nonc2C)no1,16%,3%,-14%,-4%,-23%,11µM*
Cc1cc(C(=O)NCc2cccs2)cs1,7%,-1%,-11%,19%,-2%,10µM*
CCOC(=O)c1ccc2nc3c(cc2c1)CCS3,6%,5%,-3%,12%,14%,10µM*
Clc1ccccc1CSc1nnc(-c2ccncc2)o1,3%,-1%,-21%,7%,1%,8.9µM*
Cn1cc([N+](=O)[O-])c(C(=O)Nc2ccc(-c3nc4ccccc4[nH]3)cc2)n1,9%,3%,-15%,-5%,4%,7.9µM*
Cc1nn(CC(=O)NCc2ccccc2)c(C)c1[N+](=O)[O-],7%,-7%,-9%,9%,12%,13%
COc1cccc(C(=O)Nc2ccc(F)c(F)c2F)c1,3%,5%,-7%,1%,-21%,3.5µM*
Cc1cccc(NC(=O)C(=O)NCC(c2ccc3c(c2)OCO3)N2CCOCC2)c1C (stereo not given),.,.,-16%,.,.,.
CC(/C=C1\SC(=S)N(NC(=O)c2ccc(C)cc2)C1=O)=C\c1ccccc1,10%,-4%,-8%,-9%,-5%,-19%
CSc1nc(-c2ccccc2)nn1S(=O)(=O)c1ccccc1,5%,-2%,-7%,8%,-1%,28%
C=C1C=C(C(F)F)n2ncc(C(=O)NC(C)CC)c2N1 (stereo not given),.,.,.,.,.,-7%
O=C(NC(=S)Nc1cccc([N+](=O)[O-])c1)c1ccccc1,-1%,0%,-20%,0%,1%,11µM*
CCc1ccc(-n2c(C)cc(/C=N/NC(=O)c3ccncc3)c2C)cc1,-3%,5%,-20%,1%,3%,-19%
C/C(=N/NC(=O)c1ccco1)c1cccc(NC(=O)c2ccc(C)s2)c1,4%,-5%,-11%,4%,0%,74%
COC(=O)c1nc(N2CCN(S(=O)(=O)c3ccc(C)cc3)CC2)c2ccccc2n1,.,.,.,.,.,1%
CC1(C)C=C2C(=NN(c3ccccc3)C(N)=C2C#N)CO1,17%,2%,4.5µM*,-19%,-10%,-34%
O=[N+]([O-])c1ccc(O/N=[N+](\[O-])N2CCCC2)c([N+](=O)[O-])c1,.,.,.,.,.,0%
O=C(Nc1ccc2c(c1)OCO2)c1cc(C2CCCCN2C(=O)CCCc2ccccc2)on1 (stereo not given),13%,17%,.,-4%,-12%,-34%
O=C(Cn1ccsc1=NC(=O)C(F)(F)F)c1ccccc1,3%,-11%,-14%,14%,13%,7.9µM*
SMILES,EPAC2 agonist,EPAC1 agonist,USP1 inh,EPAC2 antag,EPAC1 antagonist,BRCA1 expr act
Cc1cc(C)n2nc(SCC(=O)N3CCc4ccccc43)nc2n1,2%,-14%,-6%,3%,-4%,1%
CN(Cc1ccccc1)C(=O)CN1CCN(S(=O)(=O)c2ccc(Cl)c(Cl)c2)CC1,11%,11%,-22%,-28%,-2%,-18%
Cc1ccc(-c2noc(C3CCCCC3)n2)cc1,11%,-1%,2%,0%,2%,10µM*
CC(=O)Oc1ccc2occ(C(=O)c3ccccc3)c2c1,7%,8%,-4%,-17%,-13%,7.1µM*
c1ccc(OCc2nnc(-c3ccccc3)o2)cc1,7%,-8%,-27%,10%,-7%,7.1µM*
CCCn1cnc2cc(NCc3ccccn3)ccc21,14%,11%,?,16%,-1%,4µM*
COC(=O)c1ccc(C(=O)OC)c(NC(=O)COC(=O)CCOc2ccc(C)cc2)c1,-1%,-50%,0%,-28%,-12%,-20%
CC(=O)c1cccc(NC(=O)Cc2noc3ccccc23)c1,.,.,-18%,.,.,.
Nc1nc(-c2ccc3c(c2)CCCC3)cs1,15%,0%,-11%,-2%,-2%,3.2µM*
COCc1nc(-c2ccc(-c3ccc(OC)cc3)nc2OC)no1,15%,1%,-19%,3%,-17%,0%
CC(=O)Nc1cnc(-c2ccccc2C(C)=O)cn1,-5%,-11%,.,-8%,-2%,4%
C=C1C(=O)OCC2C(C(=O)O)=CC3C(C)C(C)=CC123 (stereo not given),1%,-2%,-24%,2%,2%,-49%
O=C(OCCN1C(=O)c2cccc3c(N4CCOCC4)ccc(c23)C1=O)c1ccc(Cl)cc1Cl,4%,?,i,180%,76%,-73%
O=[N+]([O-])c1ccc(COc2ccc(CN3CCCCC3)cc2)cc1,3%,-2%,-19%,0%,?,7.9µM*
COc1cc2c(cc1OC)-c1cc(NC3CCCCCCC3)nc(=O)n1CC2,0%,1%,-25%,4%,13%,-5%
COc1ccc(C(=O)Nc2nncs2)cc1S(=O)(=O)N1CCOCC1,5%,-13%,-10%,3%,-9%,-6%
CC1CCc2c(sc(NC(=O)c3cccs3)c2C(=O)O)C1 (stereo not given),6%,0%,-21%,6%,-1%,59%
C#CCn1c(C)cc(C)c(S(=O)(=O)c2ccccc2)c1=O,7%,12%,?,-1%,-3%,13µM*
CCOc1ccsc1C(=O)NNC(=O)c1ccco1,6%,7%,-12%,1%,0%,-12%
CC(=O)c1nnn(-c2nc(C#N)nc(N3CCOCC3)n2)c1C,.,.,.,.,.,11%
